Compound activity: PubChem, National Center for Advancing Translational Sciences (NCATS)
HTT cytoprotect: protects HTT-Q103 PC12 cells, measured by ATP; PC12 HTT-Q103 induced, cytoprotection, ATP luminescence, 40 h; Potency, µM (titrated, usually from 56.4 µM), hits mostly activators; hit rate 0.14% among 230,000; AID 1471; also: nearly all actives have a fitted effect of over 45% in size
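Huntington model: PC12 line, ecdysone-inducible HTTQ103 exon1–GFP, tebufenozide 100 nM. Test articles in a dose series. Endpoint luminescence from cellular ATP.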
HttQ103 aggreg: reduces HttQ103-GFP aggregates in PC12 cells; PC12 HttQ103-GFP aggregates, Acumen cytometry, 40 h; Potency, µM (highest dose often 46.1 µM), hits mostly inhibitors; hit rate 1.1% among 220,000; AID 1688; also: nearly all actives have a fitted effect of over 60% in size
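Compounds (qHTS titration) were added to PC12 cells expressing an ecdysone-driven HTT exon 1 Q103–GFP fusion after induction with 100 nM tebufenozide. Aggregate formation was measured as GFP objects in cell lysates.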
ALDH1A1 block: ALDH1A1 (human) enzyme inhibition. P00352. Purified ALDH1A1, NADH fluorescence, propionaldehyde substrate. Potency, µM (top dose mostly 75.3 µM), most hits filed as inhibitors. hit rate 7.3% among 220,000; active = well fitted inhibition curve with a large enough effect, not every such curve was filed as active; inconclusive = small, poorly fitted or top-dose-only effect, or another doubt; inactive = no such curve, though single readings can be large or run the other way
Target sequence (P00352 whole entry, looked up): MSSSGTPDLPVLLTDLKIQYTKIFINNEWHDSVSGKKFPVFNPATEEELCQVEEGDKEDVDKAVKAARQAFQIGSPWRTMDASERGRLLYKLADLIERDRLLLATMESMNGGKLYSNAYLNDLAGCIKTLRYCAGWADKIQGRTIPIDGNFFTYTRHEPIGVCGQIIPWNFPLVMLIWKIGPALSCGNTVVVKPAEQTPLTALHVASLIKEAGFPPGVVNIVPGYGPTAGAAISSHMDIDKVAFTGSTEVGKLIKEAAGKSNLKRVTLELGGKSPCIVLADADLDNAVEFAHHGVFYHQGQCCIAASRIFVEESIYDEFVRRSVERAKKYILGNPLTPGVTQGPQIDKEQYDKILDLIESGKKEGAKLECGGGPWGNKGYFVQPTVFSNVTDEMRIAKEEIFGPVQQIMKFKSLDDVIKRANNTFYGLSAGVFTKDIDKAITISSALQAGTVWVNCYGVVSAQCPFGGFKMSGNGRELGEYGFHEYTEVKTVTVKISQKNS
IMPase cell inh: membrane-permeable compound that blocks inositol monophosphatase; P97697; CHO-M1 cells, IP1 accumulation, HTRF TR-FRET ratio; inhibition (IP1 accumulation), % at 46.1 µM; 120,000 tested, under 10 active; active = well fitted curve in the direction sought with a large enough effect in the signal ratio, not every such curve was filed as active; inconclusive = small, poorly fitted or top-dose-only effect, or a change in a side signal; inactive = no such curve, though single readings can be large or run the other way; the % refers to the signal ratio;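 also: cells stimulated with carbachol in lithium chloride buffer; higher means more IMPase inhibition seen as more IP1 and lower FRET ratio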
Target sequence (P97697 whole entry, looked up): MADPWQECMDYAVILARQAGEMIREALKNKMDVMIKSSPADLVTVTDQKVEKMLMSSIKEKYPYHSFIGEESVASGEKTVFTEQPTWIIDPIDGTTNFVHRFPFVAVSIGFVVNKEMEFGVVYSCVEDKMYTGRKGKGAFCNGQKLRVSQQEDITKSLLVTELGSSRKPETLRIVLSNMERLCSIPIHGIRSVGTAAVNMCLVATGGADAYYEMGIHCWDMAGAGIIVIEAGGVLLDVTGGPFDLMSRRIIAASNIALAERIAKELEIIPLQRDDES
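Seeded CHO-M1 cells were dosed with compound at up to 46 uM, stimulated with carbachol for 30 min, then lysed in IP-One detection reagents. Higher IP1 lowers the TR-FRET signal.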
HPGD block: blocks human HPGD enzyme activity; purified HPGD, NADH fluorescence kinetic, PGE2 substrate; Potency, µM, hits mostly inhibitors; hit rate 4.3% among 150,000; AID 894; active = well fitted inhibition curve with a large enough effect, not every such curve was filed as active; inconclusive = small, poorly fitted or top-dose-only effect, or another doubt; inactive = no such curve, though single readings can be large or run the other way
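20 nM HPGD preincubated 15 min at room temperature with compound in 50 mM Tris-HCl pH 8, 0.01% Tween 20. Started with 1 mM NAD+ and 30 uM prostaglandin E2; NADH fluorescence (360/450 nm) read 5 times over 30-s intervals, last minus first.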
IMPase Li inh: membrane-permeable IMPase blocker, potentiated with lithium. AID 1457. hit rate 0.35% among 210,000. Potency, µM (top dose mostly 59.4 µM), usual class: inhibitors. CHO-M1 cells, IP1 TR-FRET (IP-One), carbachol + lithium;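 also: IP1 builds up when IMPase is blocked and the TR-FRET signal falls; nearly all actives have a fitted effect of over 50% in size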
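CHO-M1, 2000 cells/well, 16–30 h culture; cpd + low Li+, 30 min 37C; lysis with d2-IP1/Eu-anti-IP1 Ab, 10 min RT; TR-FRET 665/620 ratio and 620 channel; AC50 via Hill.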
A number is an active result; [ ] = remark or other dose. Compounds with a hit are over-represented: about 9.4% of the library has one in this group of screens. Unless noted, calls follow the shape of the dose curve; as a rule, active = well fitted curve in the direction sought with a large enough effect; inconclusive = small, poorly fitted or top-dose-only effect, or another doubt; inactive = no such curve, though single readings can be large; an effect the other way counts as inactive or inconclusive.

For C=CCNC(=O)c1cc([N+](=O)[O-])cc2c(=O)[nH]c(Nc3ccc(Cl)c(Cl)c3)nc12 the results were HTT cytoprotect inactive, ALDH1A1 block inactive, HPGD block inactive and IMPase Li inh inactive.
For CCOC(=O)c1sc(NC(=O)C2CCCO2)c(C(=O)OC)c1C (configuration not stated) the results were HTT cytoprotect inactive[0.074 µM].
For CC(C)[N+](C)(C)CC(O)COc1cccc2ccccc12 (configuration not stated) the results were HTT cytoprotect inactive and HttQ103 aggreg inactive.
Screening CCc1ccc(/C=C(/C#N)C(N)=S)s1 returned HTT cytoprotect inactive, HttQ103 aggreg inactive, ALDH1A1 block inconclusive and IMPase Li inh inactive.
For Cc1nn(-c2ccccc2)c(N)c1N=Nc1ccc(Cl)cc1 the results were HTT cytoprotect inactive[10 µM], HttQ103 aggreg 3.55µM, ALDH1A1 block inactive, IMPase cell inh inactive, HPGD block inactive and IMPase Li inh inactive.
CC(=O)/C(=N/Nc1cccc(Cl)c1)N1CCOCC1 was read as HTT cytoprotect inactive, HttQ103 aggreg inactive, ALDH1A1 block 12.6µM, IMPase cell inh inactive, HPGD block inactive and IMPase Li inh inactive.
For O=C(Nc1cc(C(F)(F)F)ccc1Cl)c1cc(-c2cccs2)nc2ccccc12 the results were IMPase cell inh inactive.
Screening CCOc1ccc(NC(=O)CS(=O)CC(=O)NC2CCCc3ccccc32)cc1 (configuration not stated) returned HTT cytoprotect inactive[10 µM], HttQ103 aggreg inactive, ALDH1A1 block 6.3µM, IMPase cell inh inactive, HPGD block inactive and IMPase Li inh inactive.
CN(C)c1cccc(NC2=CC(=[N+]3CCOCC3)CC(C)(C)C2)c1 was read as HTT cytoprotect inactive[10 µM], HttQ103 aggreg inactive, ALDH1A1 block 28µM, IMPase cell inh inactive, HPGD block inconclusive and IMPase Li inh inactive.
`CC1=NN(c2ccccc2)C(=O)/C1=C/C=C/c1ccccc1` gave HttQ103 aggreg inconclusive, ALDH1A1 block inconclusive, HPGD block inactive and IMPase Li inh inactive.
Cc1cc(/C=C2/NC(=O)N(c3ccccc3)C2=O)c(C)n1C(C)C was read as HttQ103 aggreg inactive, ALDH1A1 block inconclusive, HPGD block inactive and IMPase Li inh inactive.
Screening CCSc1nc2c(c(=O)[nH]c(=O)n2C)n1CC(O)COc1ccc(Cl)cc1 (configuration not stated) returned IMPase cell inh inactive.
Screening COc1ccc(-c2nc(-c3ccccc3)c(Nc3ccc4ccccc4c3)o2)cc1 returned HTT cytoprotect inactive, ALDH1A1 block inconclusive, HPGD block inactive and IMPase Li inh inactive.
COCCNC(=O)c1cc(Br)ccc1Cl was read as HTT cytoprotect inactive, HttQ103 aggreg inactive, ALDH1A1 block inactive, IMPase cell inh inactive, HPGD block 22µM and IMPase Li inh inactive.
COC(=O)CSc1nnnn1-c1cccc2ccccc12 was read as HTT cytoprotect inactive[10 µM], HttQ103 aggreg inactive, ALDH1A1 block inconclusive, IMPase cell inh inactive, HPGD block inactive and IMPase Li inh inactive.
COc1ccc(N2C(=O)CC(Sc3ncn[nH]3)C2=O)c(OC)c1 (configuration not stated) was read as HTT cytoprotect inactive, HttQ103 aggreg inactive, ALDH1A1 block 14.1µM and IMPase cell inh inactive.
O=C(Nc1cccc(Cl)c1)Nc1nnc(-c2ccncc2)s1 was read as HTT cytoprotect inactive[10 µM], HttQ103 aggreg 12.6µM, ALDH1A1 block inactive, HPGD block inconclusive and IMPase Li inh inactive.
Screening COc1ccc(C(C)=O)cc1COC(=O)CNC(=O)c1ccc(Cl)cc1 returned HTT cytoprotect inactive[10 µM], HttQ103 aggreg inactive, ALDH1A1 block inactive, IMPase cell inh inactive, HPGD block 16µM and IMPase Li inh inconclusive.
C=C(C)C(O)/C=C/c1ccc(OC)cc1 (configuration not stated) was read as HTT cytoprotect inactive[10 µM] and ALDH1A1 block inconclusive.
Screening CCO/C(C)=N/n1c2nc3ccccc3nc2c2c(=O)n(CC(C)C)c(C)nc21 returned HTT cytoprotect inactive, HttQ103 aggreg inactive, ALDH1A1 block 25.1µM, IMPase cell inh inactive, HPGD block inactive and IMPase Li inh inactive.
`CC(C)NC(=O)COC(=O)c1cc(Br)ccc1Cl` gave HTT cytoprotect inactive[1.9 µM], HttQ103 aggreg inactive, ALDH1A1 block inactive, IMPase cell inh inactive, HPGD block 22µM and IMPase Li inh inactive.
Screening CCCNC(=O)CCCCn1c(=S)[nH]c2c([nH]c3ccc(OC)cc32)c1=O returned HTT cytoprotect inactive[10 µM], HttQ103 aggreg inactive, ALDH1A1 block inactive and IMPase Li inh inactive.
Screening CN(Cc1ccco1)c1ncnc2ccc(-c3cccc(NS(C)(=O)=O)c3)cc12 returned HTT cytoprotect inactive, ALDH1A1 block inactive and IMPase Li inh inactive.
For CCC(=O)c1ccc(N2CCCCCC2)c(F)c1 the results were HTT cytoprotect inactive, HttQ103 aggreg inactive, ALDH1A1 block inconclusive, IMPase cell inh inactive, HPGD block 15.8µM and IMPase Li inh inactive.
`c1ccc(-n2nnnc2SCc2cn3ccccc3n2)cc1` gave HTT cytoprotect inactive, HttQ103 aggreg inactive, ALDH1A1 block 4µM, IMPase cell inh inactive, HPGD block inactive and IMPase Li inh inactive.
Screening Cc1ccc(NC(=O)CSc2nnc(-c3ccccn3)n2C)cc1 returned HTT cytoprotect inactive, HttQ103 aggreg 2.82µM, ALDH1A1 block inactive, IMPase cell inh inactive, HPGD block inactive and IMPase Li inh inactive.
For O=C(O)c1cc(Cl)c(Cl)cc1C(=O)N1CCCC1 the results were HTT cytoprotect inactive[1.9 µM], HttQ103 aggreg inactive, ALDH1A1 block inactive, IMPase cell inh inactive, HPGD block inactive and IMPase Li inh inactive.
Screening CC(C)(C)c1cc(C(=O)NCc2cc(F)cc3c2OCOC3)n(Cc2ccccc2)n1 returned HTT cytoprotect inactive[10 µM], HttQ103 aggreg inactive[9.22 µM] and ALDH1A1 block inactive.
`COc1cccc(-n2nnc3c(=O)n(Cc4ccccc4F)cnc32)c1` gave HTT cytoprotect inactive[0.074 µM], HttQ103 aggreg inactive, ALDH1A1 block inconclusive, IMPase cell inh inactive, HPGD block 5.6µM and IMPase Li inh inactive.
`Clc1cc(Cl)c(OCC#CI)cc1Cl` gave HTT cytoprotect inactive and HttQ103 aggreg inactive.
For CCn1c(SCC(=O)N/N=C/c2cc(OC)c(OC)c(OC)c2)nc2ccccc21 the results were HTT cytoprotect inactive[10 µM], HttQ103 aggreg inactive, ALDH1A1 block 25µM, HPGD block inactive and IMPase Li inh inactive.
